Laboratory results as given in publication PMC4336329 (PLoS ONE, 2015).
Among all 310,000 compounds or so, about 2,200 (0.71%) showed an effect of 50% or more. The effect is printed as a negative number. This excerpt belongs to a sample that is enriched for strong results.

The compounds below were run against human ether-à-go-go-related gene (hERG) potassium channel (human, UniProt Q12809) (assay: primary screen, population patch clamp on CHO cells stably expressing hERG; higher = less effect of the substance).
Chain of human ether-à-go-go-related gene (hERG) potassium channel (Q12809 whole entry, looked up): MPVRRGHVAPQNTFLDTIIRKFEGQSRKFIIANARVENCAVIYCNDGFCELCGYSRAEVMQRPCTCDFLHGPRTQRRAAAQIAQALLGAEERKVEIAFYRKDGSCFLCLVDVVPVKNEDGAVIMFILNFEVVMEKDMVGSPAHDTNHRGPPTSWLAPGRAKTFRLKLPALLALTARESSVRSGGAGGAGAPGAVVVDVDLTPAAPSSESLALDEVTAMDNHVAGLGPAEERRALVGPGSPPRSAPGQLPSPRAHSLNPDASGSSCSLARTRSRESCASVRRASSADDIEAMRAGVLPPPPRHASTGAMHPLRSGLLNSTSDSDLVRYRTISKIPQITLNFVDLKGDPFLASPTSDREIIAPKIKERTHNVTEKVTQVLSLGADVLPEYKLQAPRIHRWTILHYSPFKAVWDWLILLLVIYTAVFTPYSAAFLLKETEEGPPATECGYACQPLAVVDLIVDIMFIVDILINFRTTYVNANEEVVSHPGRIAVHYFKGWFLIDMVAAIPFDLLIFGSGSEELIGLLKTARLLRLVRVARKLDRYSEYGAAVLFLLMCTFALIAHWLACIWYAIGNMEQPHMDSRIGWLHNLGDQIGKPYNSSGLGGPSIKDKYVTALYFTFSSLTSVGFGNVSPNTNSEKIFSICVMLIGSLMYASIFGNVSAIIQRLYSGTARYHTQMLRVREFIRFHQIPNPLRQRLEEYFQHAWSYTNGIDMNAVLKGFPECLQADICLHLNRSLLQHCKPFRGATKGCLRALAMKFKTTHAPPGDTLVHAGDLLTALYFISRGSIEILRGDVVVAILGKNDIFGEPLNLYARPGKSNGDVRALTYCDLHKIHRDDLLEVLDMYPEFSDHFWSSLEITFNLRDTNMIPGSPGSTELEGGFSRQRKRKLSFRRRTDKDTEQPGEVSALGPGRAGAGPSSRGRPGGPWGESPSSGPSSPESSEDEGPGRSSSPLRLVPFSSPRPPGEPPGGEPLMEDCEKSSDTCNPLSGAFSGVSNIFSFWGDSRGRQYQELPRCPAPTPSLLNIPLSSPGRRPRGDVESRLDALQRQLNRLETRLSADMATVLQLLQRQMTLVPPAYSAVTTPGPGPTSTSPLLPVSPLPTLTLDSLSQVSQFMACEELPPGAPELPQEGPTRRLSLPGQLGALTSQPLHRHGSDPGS

Compound	hERG current change (%, negative = inhibition) at 1uM [%]
CC(=O)Nc1cccc(OCc2c(F)cccc2Cl)c1	4.98
CCOC(=O)c1sc(NC(=O)c2ccc(OC)cc2)nc1C	15.9
COCCNC(=O)c1cccc(OC2CCN(Cc3ccc(C(C)C)cc3)CC2)c1	-11.3
O=S(=O)(Nc1cccc(-c2ccc(N3CCCCCC3)nn2)c1)c1cccc(F)c1	14.3
OCCC1CN(Cc2cccn2-c2ncccn2)CCN1Cc1ccccc1 (stereo not drawn)	-33.4
CCOC(=O)c1ccc(NS(=O)(=O)c2ccc3oc(=O)[nH]c3c2)cc1	7.04
COc1ccc(CCn2c(=N)c(C(=O)N3CCN(C)CC3)cc3c(=O)n4ccccc4nc32)cc1	-2.76
Cc1nc(N)nc(SCc2ccc([N+](=O)[O-])cc2)c1N	-70.8
O=C(CSc1ccc(-c2ccccc2)nn1)Nc1ccc2c(c1)OCCO2	8.92
Cc1ccc(COC(=O)c2cc(S(=O)(=O)N3CCCCC3)ccc2N2CCOCC2)cc1	-1.22
O=C(Nc1cccc(-c2cccc(F)c2)c1)C1CCN(C2CCOCC2)CC1	-67.8
CCCCCOc1ccc(CSC(=N)N)cc1[N+](=O)[O-].Cl	-3.45
CC(=O)Nc1cc2c3c(c1)CCN3C(=O)CC2	22.9
O=C(CSc1nnnn1-c1ccc2c(c1)OCCO2)OC1CCCCC1	6.23
CCOc1ccc(CCNC(=O)c2ccc(=O)[nH]c2)cc1OCC	4.91
COc1ccc(Cc2nc3c4c(ncn3n2)Oc2ccc3ccccc3c2C4c2ccc(OC)c(OC)c2)cc1 (stereo not drawn)	5.71
CCOc1ccc(C(=O)Nc2ccc(S(=O)(=O)N3C[C@@H]4C[C@@H](C3)c3cccc(=O)n3C4)cc2)cc1	-1.43
Cc1ccc(-c2cc3ccccc3nc2N2CCOCC2)cc1	9.78
COc1ccc(-c2nc(C#N)c(NCCc3ccccc3)o2)cc1OC	10.5
O=C(CSc1nnc(CNC(=O)c2ccccc2F)o1)Nc1cccc(C(F)(F)F)c1	16
O=c1[nH]c(CN2CCN(C/C=C/c3ccccc3)CC2)nc2cc(Cl)ccc12	-108
CC(=O)NNS(=O)(=O)c1ccc(-c2cc(C(F)(F)F)n(C)n2)s1	2.67

Compound	hERG current change (%, negative = inhibition) at 1uM [%]
Cc1c(Cl)cccc1Nc1nc(N)nc(CSC(=S)N2CCOCC2)n1	8.31
CSc1nc(NCC(C)C)c2c3c(sc2n1)CN(C)CC3	-9.92
Cc1cc(N/N=C/c2ccco2)c2ccccc2n1	10.7
COC(=O)C1=C(C(=O)OC)SC2(S1)C(C(=O)OC)=C(C(=O)OC)SC1=C2c2cc(C)ccc2NC1(C)C	11
CN(CCc1ccccn1)Cc1ccc(Cl)c(Cl)c1	-0.903
Cc1nc(NC(=O)c2ccccc2)sc1C	16.6
Cc1ccccc1C(=O)N1CCC(C(=O)Nc2ccc(C)c(S(=O)(=O)N3CCCCC3)c2)CC1	2.28
C=CCOc1ccccc1CN1CCC(Oc2cc(C(=O)NC3CC3)ccc2OC)CC1	-66.6
COc1ccc(C(C(O)C(=O)c2c[nH]c3ccccc23)N2CCN(c3ccccc3)CC2)cc1 (stereo not drawn)	4.75
CC(=O)Nc1ccc(NC(=O)CSc2nccn2Cc2ccccc2)cc1	10.5
CCC1CCCN1Cn1cnc2c([nH]c3ccc(OC)cc32)c1=O (stereo not drawn)	-35.8
CCOC(=O)c1c(NC(=O)c2ccc(S(=O)(=O)N3CCOCC3)cc2)sc2c1CC(C)(C)NC2(C)C	11.9
CCOC(=O)C1(CCOc2ccccc2)CCN(Cc2ccc(C(=O)OC)cc2)CC1	-15.5
OCCNc1c2c(nc3ccccc13)CCCC2	-15.9
Br.CCCCCCCCCn1c2c(c(=N)c3c1CCC3)CCC2	-65.5
Nc1n[nH]c2cc(=O)n(-c3cccc(C(F)(F)F)c3)nc12	12.3
CC(C)c1ccc(C(=O)NCCCN2CCN(CCCNC(=O)c3ccc(C(C)C)cc3)CC2)cc1	-86.4
Cc1cc(/C([O-])=C(/C(=S)Nc2ccccc2)[n+]2ccccc2)c(C)n1-c1ccccc1	9.1
OC(COc1ccc2c(c1)CCC2)CN1CCN(c2ccccc2F)CC1 (stereo not drawn)	5.87
CCNC(=O)N1CCN(CCCC(c2ccc(F)cc2)c2ccc(F)cc2)CC1.Cl	-90.3
CC1CCN(CCc2nc3cc(NC(=O)COc4ccc([N+](=O)[O-])cc4)ccc3n2C)CC1	-2.45
N=c1c(S(=O)(=O)c2ccccc2)cc2c(=O)n3ccccc3nc2n1C1CCCC1	8.93

Compound	hERG current change (%, negative = inhibition) at 1uM [%]
Cc1ccc(-n2c(-c3ccc(Br)cc3)c[n+]3c2CCc2ccc4cccnc4c2-3)cc1.[Br-]	-86.6
OCCC1CN(Cc2ccn[nH]2)CCN1Cc1ccc(F)c(F)c1 (stereo not drawn)	8.07
C[C@H](CCC(=O)O)[C@H]1CC[C@H]2[C@@H]3CC[C@@H]4C[C@H](O)CC[C@]4(C)[C@H]3CC[C@]12C	15.8
COc1ccccc1OCCNC(=O)/C=C/c1ccc([N+](=O)[O-])cc1	-9.26
O=C(Nc1ccc(F)cc1)N1CCN(CCc2ccccc2)CC1	-9.52
COc1ccc(C(=O)C2CCCN(C3Cc4ccccc4C3)C2)c(OC)c1 (stereo not drawn)	-68.2
Cn1c(N2CCN(S(=O)(=O)c3ccc(Cl)cc3)CC2)nc2ccccc21	-23.2
CCN1CCN(c2nc(-c3cccnc3)nc3ccccc23)CC1.Cl	-18.4
CCOC(=O)C1(CC2CC2)CCN(Cc2ccc(OC)cc2F)CC1	-73.3
COc1cccc(NC(=O)CN(C)C(=O)c2ccccc2Sc2ccccc2C#N)c1	8.02
Cc1ccc2c(c1)NC(=O)C(CC(=O)NCCCN1CCCC1)O2 (stereo not drawn)	12.4
COCCCN(C)C1CCN(C(=O)Nc2ccc(F)cc2)CC1	-2.37
COc1cccc(C(=O)NC2CC3CCCC(C2)N3S(=O)(=O)c2ccccc2)c1 (stereo not drawn)	-8.93
OC(COc1cccc2ccccc12)CN1CCN(c2ccc(Cl)cc2)CC1 (stereo not drawn)	-1.91
Cc1ccc(Cn2ccnc2C(=O)Nc2ccccc2)cc1	9.01
O=C(N/C(=C\c1ccc2c(c1)OCO2)C(=O)N1CCOCC1)c1cccs1	-18.7
CC(=O)C1=C(NC(=O)c2ccc(F)cc2)CC2C1C2(C)C (stereo not drawn)	9.7
CC(=O)c1ccc(N2CCN(C(=O)c3nn(Cc4ccccc4)c(=O)c4ccccc34)CC2)cc1	-72.9
CCOCCn1c(=O)c2c(nc3n2CC(C)CN3Cc2ccccc2)n(C)c1=O (stereo not drawn)	-14.4
COc1ccccc1N1CCN(CC(O)COCc2cccs2)CC1.Cl (stereo not drawn)	0.795
OCC1(CCc2ccccc2)CCN(Cc2c(F)ccc(F)c2F)CC1	7.97
CCOC(=O)C1CCN(CC(O)COc2ccc(C(C)(C)C)cc2)CC1.Cl (stereo not drawn)	-53.2

Compound	hERG current change (%, negative = inhibition) at 1uM [%]
C#CCOCCOCCOCCNc1nc(N2CCN(C(=O)[C@H](Cc3ccc(O)cc3)n3cc([C@@H](N)C(C)CC)nn3)CC2)nc(N2CCN(C(=O)[C@H](CCCCN)n3cc([C@@H](N)CO)nn3)CC2)n1.Cl (stereo partly drawn)	12.4
Cc1cccn2c(=O)c3cc(C(=O)NC4CCCC4)c(=N)n(CC4CCCO4)c3nc12 (stereo not drawn)	-80.2
O=C(CCCN1C(=O)C2CCCCN2C1=O)N1CCN(c2ccc([N+](=O)[O-])cc2)CC1 (stereo not drawn)	-78.5
CCN1CCN(c2nc3c(c(=O)[nH]c(=O)n3C)n2CCCc2ccccc2)CC1	-81.5
Cc1noc(C)c1CSCC(=O)N1CCN(c2ccc(F)cc2)CC1	-17.9
CN1N=C(C(=O)NC2CCCc3c2cnn3-c2ccc(F)cc2F)CCC1=O (stereo not drawn)	6.91
CCOC(=O)Cn1ncc2c3ccccc3n(CC(=O)OCC)c2c1=O	13.4
O=C(NC(CC(=O)N1CCN(c2ccccc2)CC1)c1ccccc1)c1ccccc1Cl (stereo not drawn)	-19.6
COc1ccc(C(=O)N(C)C2CCCN(Cc3ccccc3F)C2)cc1OC (stereo not drawn)	10.2
Cc1ccc(C2=N/C(=C\c3cccnc3)C(=O)O2)cc1	3.52
Cl.OC(COc1ccc(F)cc1)CN1CCN(c2ccccc2F)CC1 (stereo not drawn)	-49.5
Cc1ccc(CN=C(N)Nc2nc(C)cc(C)n2)cc1.Cl	-19.5
Cc1ccc(S(=O)(=O)Nc2cccc(/C=C/C(=O)O)c2)cc1	17
COc1ccc(C)cc1NC(=O)C(OC(=O)CNC(=O)c1ccc(Br)cc1)c1ccccc1 (stereo not drawn)	11.1
O=[N+]([O-])/C(C(Cl)=C(Cl)Cl)=C(\Sc1ccccc1)N1CCCCC1	-3.16
O=C(Nc1cccc(O)c1)c1ccc(C(=O)c2ccccc2)o1	-1.55
O=C1C=C(c2ccc3ncccc3c2)C[C@@H](c2ccc3c(c2)OCO3)C1	9.3
CN1CCN(CCCC(=O)c2ccc(F)cc2)CC1.Cl	-1.2
CCCc1cc(C(=O)N2CCCC(N3CCN(c4ccccc4C)CC3)C2)n(C)n1 (stereo not drawn)	3.48
COc1ccc(C(=O)CSc2nnc(-c3cc4ccccc4cc3O)n2Cc2ccco2)cc1	-16.2
CCCc1[nH]n(-c2ccc(F)cc2)c(=O)c1C=Nc1cccc(F)c1	16.9
